Only some compounds are listed: those with a hit (about 1.7% of all), similar ones and a draw of the others.
PfHsp40 yeast: rescue of PfHsp40-mediated yeast toxicity. S. cerevisiae expressing PfHsp40, growth rescue, ATP luminescence. 340,000 tested, 0.68% active. AID 504582. growth rescue, % at 12.5 µM; in the data active means growth rescue above about 28%, passing the limit was not always enough; inconclusive means no clear call, values can overlap the other calls;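 further: yeast W303a lacking pdr1 and pdr3 grown in galactose medium; growth measured after three days at 30 °C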
BJeLR lethal: kills HRASV12-expressing BJeLR cells; inhibition, % (test concentration not listed); 300,000 tested, 0.17% active; BJeLR (HRASV12) viability, CellTiter-Glo ATP luminescence, 48 h; in the data active means inhibition above about 50%; inconclusive means no clear call, values can overlap the other calls
3CLpro inhibitor: SARS-CoV 3CLpro protease inhibition; P0C6X7; recombinant SARS-CoV 3CLpro, quenched FRET peptide cleavage; inhibition, % at 6 µM; 290,000 tested, 0.14% active; in the data active means inhibition above about 12%
BH1578 lux ind: inducers of Vibrio cholerae quorum light production without autoinducers; 350,000 tested, 0.16% active; activation, % at 18.7 µM; V. cholerae BH1578 lux reporter, luminescence, 6 h; in the data active means activation mostly above about 9.7%, no sharp cut-off; inconclusive means no clear call, values can overlap the other calls; inactive means mostly below about 3.7%
MazF activator: activators of E. coli MazEF toxin-antitoxin RNase; FAM/BHQ RNA-DNA oligo cleavage fluorescence, 5 h; 350,000 tested, 0.32% active; activation, % at 20 µM; P0AE70; in the data active means activation above about 50%
Target sequence (P0AE70 whole entry, looked up): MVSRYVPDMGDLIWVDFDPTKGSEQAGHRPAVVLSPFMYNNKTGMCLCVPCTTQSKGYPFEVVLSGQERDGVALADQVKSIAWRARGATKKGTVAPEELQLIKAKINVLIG
VHR inh abs: blocks human VHR1 dual specificity phosphatase; AID 1654; recombinant VHR phosphatase, pNPP absorbance; P51452; 290,000 tested, 0.52% active; inhibition, % at 13.3 µM; in the data active means inhibition above about 50%
Target sequence (P51452 whole entry, looked up): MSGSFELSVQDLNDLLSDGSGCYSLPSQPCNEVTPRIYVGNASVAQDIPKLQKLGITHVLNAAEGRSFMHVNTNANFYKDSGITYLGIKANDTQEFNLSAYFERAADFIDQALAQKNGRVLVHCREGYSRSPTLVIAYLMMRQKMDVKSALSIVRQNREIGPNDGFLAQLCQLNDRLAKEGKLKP
Large screens that a line does not name were inactive.

Nc1nonc1-n1nnc(C(=O)N/N=C/c2ccc(Cl)cc2Cl)c1CN1CCCC1	none
CCc1c2c(nc3ccc(OC(=O)N4CCC(N5CCCCC5)CC4)cc13)-c1cc3c(c(=O)n1C2)COC(=O)[C@]3(O)CC	BJeLR lethal 56 (no result: 3CLpro inhibitor, VHR inh abs)
COc1ccc(C2CC(c3cccs3)=NN2C(=O)c2ccccc2)cc1OC (configuration not stated)	none
COC(=O)c1cc(NC(=O)c2ccccc2F)cc(C(=O)OC)c1	none
Cc1nc2ccccc2n1CC(O)Cn1c2ccccc2c2ccccc21 (configuration not stated)	none
C=CCNc1nc(-c2ccccn2)nnc1-c1ccccc1	PfHsp40 yeast 354
CCCc1cc(=O)oc2cc(OCC(=O)NCCN3CCOCC3)c(Cl)cc12	none (no result: PfHsp40 yeast, BJeLR lethal, 3CLpro inhibitor, VHR inh abs)
Cn1c(CSCc2ccc(Cl)cc2)n[nH]c1=S	VHR inh abs 52
COC(=O)c1nnn(CC(=O)NC(=O)Nc2c(C)cccc2C)c1C(=O)OC	none
CCOc1cccc(OCC)c2c(C)[n+](CC3CCCO3)c(C)c1-2 (configuration not stated)	PfHsp40 yeast inconclusive, VHR inh abs 52
CC(C(=O)NC1C(=O)N2C(C(=O)O)=C(CSc3nnnn3C)CSC12)n1cc(Br)cn1 (configuration not stated)	none
COc1ccc(-c2cc(=O)oc3c(C)c(OCC(=O)N(C)C)ccc23)cc1	none
COc1ccc(NC(=O)C[C@H]2C(=O)N(CCc3ccccc3)C[C@@H]2c2ccc(OC)cc2)cc1	none (no result: PfHsp40 yeast, BJeLR lethal, 3CLpro inhibitor, VHR inh abs)
CCN1C(=O)[C@H]2[C@@H](c3ccc(C)cc3)N3C(=O)N(c4ccccc4)C(=O)[C@@]3(CC)[C@H]2C1=O	PfHsp40 yeast 35
CC(=O)OC1CC(OC2C(O)CC(OC3C(O)CC(OC4CCC5(C)C(CCC6C5CCC5(C)C(C7=CC(=O)OC7)CCC65O)C4)OC3C)OC2C)OC(C)C1OC1OC(CO)C(O)C(O)C1O (configuration not stated)	none (no result: BJeLR lethal, 3CLpro inhibitor, VHR inh abs)
CCc1nc2c(OCC(=O)C(C)(C)C)cccn2c1N(C=O)CC(=O)N(C)C	none (no result: PfHsp40 yeast, BJeLR lethal, 3CLpro inhibitor, MazF activator, VHR inh abs)
CCOc1cc(S(=O)(=O)NC2CC(C)(C)NC(C)(C)C2)ccc1Cl	PfHsp40 yeast 123 (no result: VHR inh abs)
CCCCC(=O)N(C)c1c(C)nc2ccc(C(=O)N(C)Cc3ccco3)cn12	none (no result: PfHsp40 yeast, BJeLR lethal, 3CLpro inhibitor, MazF activator, VHR inh abs)
Oc1c(Cl)c(Cl)c2ncccc2c1Cl	none (no result: BJeLR lethal, 3CLpro inhibitor, BH1578 lux ind, VHR inh abs)
O=C(NCc1cc([N+](=O)[O-])ccc1O)c1cc(-c2ccncc2)nc2ccccc12	none
CC(C)CN(C(=O)c1ccc(-n2cncn2)c([N+](=O)[O-])c1)C1CCS(=O)(=O)C1 (configuration not stated)	none (no result: 3CLpro inhibitor, VHR inh abs)
CC(C)Nc1ncnc2c1ncn2[C@H]1CN(CCN2CCOCC2)C[C@@H](CO)O1	none (no result: PfHsp40 yeast, BJeLR lethal, 3CLpro inhibitor, MazF activator, VHR inh abs)
CCOc1cc(/C=N/Nc2nc(-c3cccs3)c(NC(C)=O)s2)ccc1O	none
CC(=O)Nc1nc(C)c(Oc2ccc(Cl)cc2)c(=O)[nH]1	none
Cc1ccc(/C=N/Nc2ccnc3cc(Cl)ccc23)c(C)c1	VHR inh abs 87
CCCn1c(O)c(N=Nc2ccc3ccccc3n2)c2ccccc21	MazF activator 145.7
O=C(CSc1ccccc1)Nc1cc(S(=O)(=O)N2CCOCC2)ccc1N1CCOCC1	PfHsp40 yeast 59, MazF activator 76
O=C(C1CCN(C2CC(=O)N(c3ccc(Cl)cc3)C2=O)CC1)N1CCOCC1 (configuration not stated)	none
O=C(CCn1c(=O)c2cccn2c2cccnc21)NCCCN1CCN(c2ccc(F)cc2)CC1	none (no result: PfHsp40 yeast, BJeLR lethal, 3CLpro inhibitor, VHR inh abs)
Cc1nc(SCC(=O)N2CCCC2=O)c2c(C)c(C)sc2n1	none (no result: PfHsp40 yeast, BJeLR lethal, 3CLpro inhibitor, VHR inh abs)
CSC1=N/C(=C\c2ccc(C)s2)C(=O)S1	MazF activator 532
O=C(CCSc1ccc(Br)cc1)c1ccc(O)cc1	PfHsp40 yeast 537.2
O=C(CSc1ccc(-c2cccnc2)nn1)N1CCCc2ccccc21	none (no result: PfHsp40 yeast, BH1578 lux ind, MazF activator)
O=C(O)c1ccc(NC(=O)c2cn(-c3ccccc3)nc2-c2ccc(Br)cc2)cc1	PfHsp40 yeast 69
CCNC(=O)C1(C)CCN(Cc2noc(-c3c(C)noc3C)n2)C1 (configuration not stated)	none (no result: PfHsp40 yeast, BJeLR lethal, 3CLpro inhibitor, MazF activator, VHR inh abs)
O=C(N/N=C/c1ccc(Sc2nc3ccccc3s2)c([N+](=O)[O-])c1)c1ccccn1	MazF activator 101
COc1ccc(Cc2c(N)nc(N)nc2N)cc1	none
Cc1cc(C)c(NC(=O)CNC(=O)c2cc(C3CC3)nn2-c2ccccc2)c(C)c1	none (no result: BJeLR lethal, 3CLpro inhibitor, VHR inh abs)
CC(C)c1ccc(C(=O)OCC(=O)Nc2cccc(S(=O)(=O)NC3=NCCC3)c2)cc1	none (no result: PfHsp40 yeast, BJeLR lethal, 3CLpro inhibitor, VHR inh abs)
COc1cc(OC)c(OC)cc1/C=N/n1c(-c2n[nH]c3c2CCC3)n[nH]c1=S	PfHsp40 yeast 28
Nc1ccc(CC2=NCCN2)cc1	PfHsp40 yeast 35 (no result: BJeLR lethal, 3CLpro inhibitor, BH1578 lux ind, VHR inh abs)
C[C@H]1CN([C@@H](C)CO)C(=O)CCCn2nncc2CO[C@H]1CN(C)C(=O)c1ccccc1	none (no result: PfHsp40 yeast, BJeLR lethal, 3CLpro inhibitor, VHR inh abs)
O=C1ON=C(c2ccccc2)/C1=C/c1ccc(-c2ccccc2[N+](=O)[O-])o1	3CLpro inhibitor 14.5 (no result: BJeLR lethal)
O=C(O)c1ccccc1-c1ccccc1C(=O)Nc1ccc2c(c1)C(O)c1ccccc1-2 (configuration not stated)	none (no result: PfHsp40 yeast, BJeLR lethal, 3CLpro inhibitor, VHR inh abs)
O=C(c1cnn2c(C(F)(F)F)cc(-c3ccc4c(c3)OCO4)nc12)N1CCCCC1	none
Cc1ccc(-c2cc(C#N)c(=O)n(Cc3c(Cl)cccc3Cl)c2)cc1	MazF activator 58
Cc1csc(NC(CO)c2nc3ccccc3n2CCOCCO)n1 (configuration not stated)	none (no result: 3CLpro inhibitor, VHR inh abs)
O=C(/C=C/c1ccccc1)c1cc(Br)ccc(=O)c1O	PfHsp40 yeast 332 (no result: BH1578 lux ind)
O=[N+]([O-])c1cc(Cl)c2cccnc2c1O	PfHsp40 yeast 142
CNC(=O)COc1coc(CN2CCN(Cc3ccccc3)CC2)cc1=O	none
OC[C@@H]1CN(Cc2ccc(-c3ccccc3)cc2)C[C@H](n2cnc3c(N4CCCC4)ncnc32)O1	none (no result: PfHsp40 yeast, BJeLR lethal, 3CLpro inhibitor, MazF activator, VHR inh abs)
COc1ccc(C)cc1S(=O)(=O)NC1CCCCCC1	none
COc1ccc(NS(=O)(=O)c2ccc(OC)c(N(C)S(=O)(=O)c3ccc(Cl)cc3)c2)cc1	none
CC[n+]1c(/C=C/C=C/c2ccc(N(C)C)cc2)sc2ccccc21	PfHsp40 yeast 245
COC(=O)[C@H](C)NC(=O)c1cc2c(cn1)[nH]c1ccccc12	none
O=C(COC(=O)c1cc(-c2cccs2)nc2ccccc12)NCc1ccco1	none
COc1ccc(Cl)cc1NC(=O)CCNC(=O)Cn1ccc2ccccc2c1=O	none
CC(=O)NC(c1ccc(C)cc1)c1cc([N+](=O)[O-])c2cccnc2c1O (configuration not stated)	PfHsp40 yeast 221
C[C@H]1CN([C@@H](C)CO)S(=O)(=O)c2ccc(Br)cc2O[C@@H]1CN(C)C(=O)Cc1ccccc1	none (no result: PfHsp40 yeast, BJeLR lethal, 3CLpro inhibitor, VHR inh abs)
CNC(=O)/C(C#N)=C/c1ccc(-c2nc3ccccc3s2)o1	MazF activator 94 (no result: PfHsp40 yeast)
CCOc1cccc(/C=N/NC(=S)Nc2cc(S(=O)(=O)N3CCOCC3)ccc2N2CCOCC2)c1O	PfHsp40 yeast 59.5

High-throughput results (PubChem)
